Values joined by “and” are separate entries in the source; they are usually repeats but may differ in a detail not shown here. Equal entries are not always repeated. Some structures have more than one record in an assay (separate samples or runs), and their calls can disagree. Active and inactive are the calls of the source. Unless noted, the call rests on the fitted dose curve; in most records, active means well fitted curve in the direction sought with a large enough effect in the repeat runs; inconclusive means weak or mixed curves; inactive means no such curve, though single readings can be large; an effect the other way counts as inactive or inconclusive.
Columns and labels:
[1] = qHTS assay to identify small molecule antagonists of the glucocorticoid receptor (GR) signaling pathway - cell viability counter screen (AID 720693); further: nearly all actives have a fitted effect of over 55% in size; further: potency means the concentration at half of the fitted maximal effect
[2] = qHTS assay for identifying genotoxic compounds that show differential cytotoxicity against isogenic chicken DT40 cell lines with known DNA damage response pathways - wild type cell line (AID 743012); further: nearly all actives have a fitted effect of over 60% in size; further: potency means the concentration at half of the fitted maximal effect
Procedure, shortened: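 Cytotoxicity in repair-proficient parental chicken DT40 cells serves as the comparator for Rad54/Ku70- and Rev3-deficient lines. Cells were exposed to compounds for 40 h at 37 C/5% CO2, and ATP-based luminescence (CellTiter-Glo) measured viability.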

[3] = qHTS assay for identifying genotoxic compounds that show differential cytotoxicity against isogenic chicken DT40 cell lines with known DNA damage response pathways - Rev3 mutant cell line (AID 743014); further: nearly all actives have a fitted effect of over 55% in size; further: potency means the concentration at half of the fitted maximal effect
[4] = qHTS assay for identifying genotoxic compounds that show differential cytotoxicity against isogenic chicken DT40 cell lines with known DNA damage response pathways - Rad54/Ku70 mutant cell line (AID 743015); further: nearly all actives have a fitted effect of over 60% in size; further: potency means the concentration at half of the fitted maximal effect
[5] = qHTS assay to identify small molecule antagonists of the androgen receptor (AR) signaling pathway using the MDA cell line - cell viability counter screen (AID 743041; further: nearly all actives have a fitted effect of over 45% in size; further: potency means the concentration at half of the fitted maximal effect)
Procedure, shortened: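 qHTS viability read-out; MDA-kb2 AR-luc; R1881-stimulated; 16 h exposure at 37C, 0% CO2; CellTiter-Fluor, 30 min; fluorescence intensity.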

[6] = qHTS assay to identify small molecule antagonists of the thyroid receptor (TR) signaling pathway - cell viability counter screen (AID 743064); further: nearly all actives have a fitted effect of over 50% in size; further: potency means the concentration at half of the fitted maximal effect
Procedure, shortened: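 Plate GH3.TRE-Luc cells; incubate 4 h at 37 °C; add compound, then T3 to 1 nM final; incubate 23.5 h; add CellTiter-Fluor; incubate 30 min at 37 °C, 5% CO2; read fluorescence.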

[7] = qHTS assay to identify small molecule antagonists of the thyroid receptor (TR) signaling pathway (AID 743065); further: nearly all actives have a fitted effect of over 55% in size; further: potency means the concentration at half of the fitted maximal effect
Procedure, shortened: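 GH3.TRE-Luc rat pituitary cells carrying two TR response elements driving luciferase were plated for 4 h, given compound plus 1 nM T3 (final), and incubated 23.5 h at 37 C. ONE-Glo luminescence measured reporter inhibition; CellTiter-Fluor fluorescence tracked cytotoxicity.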

[8] = system: thyroid hormone receptor (rat, GH3 cells); test: qHTS assay to identify small molecule agonists of the thyroid receptor (TR) signaling pathway (AID 743066; calls by dose curve)
[9] = target: Estrogen receptor (Homo sapiens) (UniProt P03372); test: qHTS assay to identify small molecule antagonists of the estrogen receptor alpha (ER-alpha) signaling pathway (AID 743069; active means well fitted curve in the direction sought with a large enough effect in the signal ratio in the repeat runs, not every such curve was filed as active; inconclusive means weak or mixed curves, or effect the other way; inactive means no such curve, though single readings can be large or run the other way; the % refers to the signal ratio; further: potency means the concentration at half of the fitted maximal effect)
Procedure, shortened: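 Screening used a UAS-driven beta-lactamase reporter integrated into HEK293 cells expressing ER-alpha, stimulated with 17beta-estradiol alongside test compounds over 18 hr at 37C; signal came from LiveBLAzer B/G FRET fluorescence.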

[10] = target: Estrogen receptor (Homo sapiens) (UniProt P03372); test: qHTS assay to identify small molecule agonists of the estrogen receptor alpha (ER-alpha) signaling pathway (AID 743075; calls by dose curve; further: potency means the concentration at half of the fitted maximal effect)
[11] = target: Estrogen receptor (Homo sapiens) (UniProt P03372); test: qHTS assay to identify small molecule agonists of the estrogen receptor alpha (ER-alpha) signaling pathway using the BG1 cell line (AID 743079); further: nearly all actives have a fitted effect of over 20% in size
[12] = qHTS assay to identify small molecule antagonists of the estrogen receptor alpha (ER-alpha) signaling pathway using the BG1 cell line (AID 743080; calls by dose curve;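 further: BG1 cells stimulated with 17beta-estradiol alongside compound; nearly all actives have a fitted effect of over 25% in size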; further: potency means the concentration at half of the fitted maximal effect)
Procedure, shortened: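 Readout is ONE-Glo luminescence, taken 30 min at room temperature after reagent addition, preceded by a CellTiter-Fluor viability read; BG1-Luc-4E2 cells had received compound and 17beta-estradiol for 21.5 h at 37 C.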

[13] = qHTS assay to identify small molecule antagonists of the estrogen receptor alpha (ER-alpha) signaling pathway using the BG1 cell line - cell viability counter screen (AID 743081);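 further: compound given together with 17beta-estradiol as the ER stimulus; nearly all actives have a fitted effect of over 45% in size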; further: potency means the concentration at half of the fitted maximal effect
[14] = target: Aromatase (Homo sapiens) (UniProt P11511); test: qHTS assay to identify aromatase inhibitors (AID 743083); further: nearly all actives have a fitted effect of over 55% in size; further: potency means the concentration at half of the fitted maximal effect
[15] = qHTS assay to identify aromatase inhibitors - cell viability counter screen (AID 743084); further: potency means the concentration at half of the fitted maximal effect
[16] = qHTS assay to identify small molecule antagonists of the androgen receptor (AR) signaling pathway - cell viability counter screen (AID 743033; further: nearly all actives have a fitted effect of over 45% in size; further: potency means the concentration at half of the fitted maximal effect)
[17] = target: Androgen receptor (Homo sapiens) (UniProt P10275); test: qHTS assay to identify small molecule antagonists of the androgen receptor (AR) signaling pathway (AID 743035; active means well fitted inhibition curve with a large enough effect in the signal ratio in the repeat runs, not every such curve was filed as active; inconclusive means weak or mixed curves, or effect the other way; inactive means no such curve, though single readings can be large or run the other way; the % refers to the signal ratio; further: potency means the concentration at half of the fitted maximal effect)
Procedure, shortened: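 Steps: seed AR-UAS-bla GripTite HEK293 cells, incubate 4 h at 37C; pin in test compound, then add agonist R1881; incubate 16 h at 37C; add LiveBLAzer B/G FRET substrate, 2 h at room temperature; read fluorescence.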

[18] = target: Androgen receptor (Homo sapiens) (UniProt P10275); test: qHTS assay to identify small molecule agonists of the androgen receptor (AR) signaling pathway using the MDA cell line (AID 743040; further: nearly all actives have a fitted effect of over 20% in size; further: potency means the concentration at half of the fitted maximal effect)
Procedure, shortened: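 Agonist activity is measured as luciferase luminescence in human MDA-kb2 cells whose MMTV reporter responds to both AR and GR. Compounds in DMSO incubate 16 h at 37C, 0% CO2, and ONE-Glo is read after 30 min.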

[19] = target: Androgen receptor (Homo sapiens) (UniProt P10275); test: qHTS assay to identify small molecule antagonists of the androgen receptor (AR) signaling pathway using the MDA cell line (AID 743042; further: nearly all actives have a fitted effect of over 55% in size; further: potency means the concentration at half of the fitted maximal effect)
Procedure, shortened: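 MDA-kb2 cells (human breast carcinoma, stably carrying an MMTV-luciferase reporter responsive to AR and GR) were plated at 3,000 cells/well and preincubated 5 hr at 37C, then given compound plus R1881 agonist for 16 h. ONE-Glo luminescence was read.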

[20] = qHTS assay to identify small molecule antagonists of the estrogen receptor alpha (ER-alpha) signaling pathway - cell viability counter screen (AID 743074; calls by dose curve; further: nearly all actives have a fitted effect of over 45% in size; further: potency means the concentration at half of the fitted maximal effect)

Measured: Potency

Estrogen receptor (Homo sapiens), sequence (P03372 whole entry, looked up): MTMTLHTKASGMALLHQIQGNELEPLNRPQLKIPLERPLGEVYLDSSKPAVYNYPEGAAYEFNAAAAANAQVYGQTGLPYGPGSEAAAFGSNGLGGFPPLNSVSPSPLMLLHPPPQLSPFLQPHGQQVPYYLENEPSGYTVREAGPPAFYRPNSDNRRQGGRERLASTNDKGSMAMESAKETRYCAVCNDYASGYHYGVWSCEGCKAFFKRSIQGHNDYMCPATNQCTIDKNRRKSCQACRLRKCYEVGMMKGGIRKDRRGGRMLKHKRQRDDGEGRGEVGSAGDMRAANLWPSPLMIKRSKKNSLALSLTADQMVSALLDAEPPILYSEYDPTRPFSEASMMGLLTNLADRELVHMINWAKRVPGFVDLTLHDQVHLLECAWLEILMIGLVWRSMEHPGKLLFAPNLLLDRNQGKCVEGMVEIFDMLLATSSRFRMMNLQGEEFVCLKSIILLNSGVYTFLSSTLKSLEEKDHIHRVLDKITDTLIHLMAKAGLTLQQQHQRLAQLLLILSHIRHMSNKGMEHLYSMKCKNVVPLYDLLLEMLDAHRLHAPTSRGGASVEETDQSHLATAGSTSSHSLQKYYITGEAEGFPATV
Androgen receptor (Homo sapiens), sequence (P10275 whole entry, looked up): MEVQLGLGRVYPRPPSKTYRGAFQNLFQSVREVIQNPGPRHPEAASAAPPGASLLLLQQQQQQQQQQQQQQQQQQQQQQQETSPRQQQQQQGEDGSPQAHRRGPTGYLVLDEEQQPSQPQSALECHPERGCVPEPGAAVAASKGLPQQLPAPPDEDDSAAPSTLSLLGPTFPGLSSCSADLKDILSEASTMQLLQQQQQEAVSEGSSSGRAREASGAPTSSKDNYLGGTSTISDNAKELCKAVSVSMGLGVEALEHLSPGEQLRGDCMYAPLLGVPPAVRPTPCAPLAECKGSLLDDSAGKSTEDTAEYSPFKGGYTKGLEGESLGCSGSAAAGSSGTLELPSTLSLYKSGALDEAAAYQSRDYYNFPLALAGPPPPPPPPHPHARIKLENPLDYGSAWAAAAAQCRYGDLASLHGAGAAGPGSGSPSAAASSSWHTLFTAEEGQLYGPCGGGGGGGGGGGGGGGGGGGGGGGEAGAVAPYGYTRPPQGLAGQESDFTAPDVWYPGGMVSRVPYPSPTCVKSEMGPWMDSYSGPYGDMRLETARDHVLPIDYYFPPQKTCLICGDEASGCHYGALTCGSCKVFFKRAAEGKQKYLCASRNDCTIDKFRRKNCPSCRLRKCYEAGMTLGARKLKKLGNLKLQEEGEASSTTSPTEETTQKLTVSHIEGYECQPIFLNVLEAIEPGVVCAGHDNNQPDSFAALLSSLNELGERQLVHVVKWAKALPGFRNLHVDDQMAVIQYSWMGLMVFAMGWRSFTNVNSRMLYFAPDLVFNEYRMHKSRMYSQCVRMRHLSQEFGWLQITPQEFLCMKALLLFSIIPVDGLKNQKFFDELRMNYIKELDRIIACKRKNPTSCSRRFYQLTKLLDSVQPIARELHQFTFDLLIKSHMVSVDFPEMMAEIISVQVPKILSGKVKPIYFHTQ
Aromatase (Homo sapiens), sequence (P11511 whole entry, looked up): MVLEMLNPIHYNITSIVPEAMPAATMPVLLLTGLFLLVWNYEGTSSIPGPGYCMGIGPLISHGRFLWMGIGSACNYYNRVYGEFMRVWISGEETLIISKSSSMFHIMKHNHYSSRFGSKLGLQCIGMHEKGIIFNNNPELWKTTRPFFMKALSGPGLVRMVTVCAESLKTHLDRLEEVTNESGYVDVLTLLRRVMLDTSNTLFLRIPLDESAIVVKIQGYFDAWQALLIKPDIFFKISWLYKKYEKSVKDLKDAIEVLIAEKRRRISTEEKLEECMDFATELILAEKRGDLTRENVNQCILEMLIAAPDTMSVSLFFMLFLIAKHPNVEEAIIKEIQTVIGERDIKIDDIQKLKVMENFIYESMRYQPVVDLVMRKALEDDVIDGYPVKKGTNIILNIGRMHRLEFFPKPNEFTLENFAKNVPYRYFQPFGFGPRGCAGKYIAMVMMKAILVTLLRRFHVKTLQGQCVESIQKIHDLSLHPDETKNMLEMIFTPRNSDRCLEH

ClC1=C(Cl)C2(Cl)C3C(Cl)C=CC3C1(Cl)C2(Cl)Cl (stereo not given)
active: [3] 30.6 µM | [4] 68.6 µM | [6] 30.8 µM and 54.5 µM | [7] 43.5 µM and 54.5 µM | [14] 68.6 µM
inactive and 48.6 µM (active): [2]
not listed: [16] | [17] | [18] | [19] | [20]
inactive: all other assays above

FC(Cl)(Cl)Cl
active: [18] 1.36 µM
not listed: [5] | [9] | [10] | [11] | [12]
inactive: all other assays above

CCOC(=O)C1(c2ccccc2)CCN(CCC(C#N)(c2ccccc2)c2ccccc2)CC1
active: [2] 2.98 µM and 5.31 µM | [3] 3.76 µM and 10.6 µM | [4] 5.31 µM and 9.44 µM | [17] 10.7 µM and 13.4 µM | [19] 26.6 µM and 53.1 µM | [7] 9.44 µM and 15 µM | [9] 6.01 µM [inconclusive] | [10] 53.5 µM [inconclusive]
inactive: [1] | [18] | [8] | [12] | [13] | [14] | [15]

ClC(Cl)=C(c1ccc(Cl)cc1)c1ccc(Cl)cc1
active: [6] 62.6 µM and 30.6 µM | [7] 55.8 µM and 30.6 µM
not listed: [11] | [16] | [17] | [18] | [19]
inactive: all other assays above

O=[N+]([O-])c1cc(C(F)(F)F)c(Cl)c([N+](=O)[O-])c1Cl
active: [1] 12.3 µM | [2] 0.386 µM | [3] 0.486 µM | [4] 0.386 µM | [16] 21.9 µM | [6] 0.611 µM | [7] 0.386 µM | [20] 54.9 µM | [13] 61.1 µM | [14] 1.22 µM | [15] 3.06 µM

C[C@H]1CC[C@@H]2[C@@H](C)[C@H]3[C@H](C[C@H]4[C@@H]5CC=C6CC(O[C@@H]7O[C@H](CO)[C@H](O)[C@H](O[C@@H]8O[C@H](CO)[C@@H](O)[C@H](O)[C@H]8O)[C@H]7O[C@H]7O[C@@H](C)[C@H](O)[C@@H](O)[C@H]7O)CC[C@]6(C)[C@H]5CC[C@]34C)N2C1 (stereo not given in full)
16.9 µM (active) and inactive: [20]
inactive: [1] | [3] | [16] | [8] | [9] | [11] | [13]
active: [12] 17.8 µM | [14] 25.1 µM | [15] 19.9 µM
18.8 µM (active) and inactive: [6]
26.6 µM (active) and inactive: [2] | [4]

CC(=O)OC1(c2ccccc2)CCN(CCc2ccccc2)CC1
inactive: [1] | [16] | [8] | [20] | [13] | [14] | [15]
active: [2] 4.43 µM | [3] 4.43 µM | [4] 4.43 µM | [6] 31.4 µM | [7] 55.8 µM

Cc1cc(C)cc(OP(=O)(Oc2cc(C)cc(C)c2)Oc2cc(C)cc(C)c2)c1
not listed: [5] | [7] | [17] | [18] | [19]
inactive: all other assays above

CC(=O)[O-].CC(=O)[O-].[Hg+2]
active: [1] 6.16 µM | [2] 1.54 µM | [3] 1.54 µM | [4] 1.09 µM | [16] 11 µM | [5] 27.3 µM | [6] 1.37 µM | [20] 49 µM | [13] 61.1 µM | [14] 2.73 µM | [15] 3.86 µM

C[C@@H]1CC[C@@]2(OC1)O[C@H]1[C@@H](O)[C@H]3[C@@H]4CC[C@H]5C[C@@H](O[C@@H]6O[C@H](CO)[C@H](O[C@@H]7O[C@H](CO)[C@@H](O)[C@H](O[C@@H]8OC[C@@H](O)[C@H](O)[C@H]8O)[C@H]7O[C@@H]7O[C@H](CO)[C@@H](O)[C@H](O[C@@H]8O[C@H](CO)[C@@H](O)[C@H](O)[C@H]8O)[C@H]7O)[C@H](O)[C@H]6O)[C@H](O)C[C@]5(C)[C@H]4CC[C@]3(C)[C@H]1[C@@H]2C
inactive: [18] | [8]
active: [1] 16.4 µM | [2] 16.3 µM | [3] 4.09 µM | [4] 2.05 µM | [16] 2.32 µM | [5] 25.8 µM | [19] 8.17 µM | [6] 2.05 µM | [7] 2.58 µM | [20] 10.4 µM | [10] 41.3 µM [inconclusive] | [13] 64.9 µM | [14] 9.16 µM | [15] 2.9 µM

COc1cccc(C(=O)CCN[C@@H](C)[C@H](O)c2ccccc2)c1
inactive: [1] | [17] | [18] | [20] | [14] | [15]
active: [2] 6.68 µM | [3] 16.8 µM | [4] 13.3 µM | [6] 13.3 µM | [7] 10.6 µM

Reference: PubChem BioAssay (Tox21)
